Data reported in article PMC7862700, “An all-to-all approach to the identification of sequence-specific readers for epigenetic DNA modifications on cytosine”.

How the values were obtained:
Test in all cases: DAPPL (digital affinity profiling via proximity ligation, sequencing); 10 mM Tris-HCl pH 7.5, 50 mM NaCl, 1 mM DTT, 4% glycerol, room temperature, 30 min; GST-TFs on glutathione beads, 16-mer random dsDNA library, 0.1% formaldehyde crosslink after washing; high values mean tight binding
[1] = molecular target: T1, FLI1 (Homo sapiens, UniProt Q01543 1-452); conditions: protein: recombinant; tags: N-terminal GST; dsDNA, one strand shown
T1 sequence: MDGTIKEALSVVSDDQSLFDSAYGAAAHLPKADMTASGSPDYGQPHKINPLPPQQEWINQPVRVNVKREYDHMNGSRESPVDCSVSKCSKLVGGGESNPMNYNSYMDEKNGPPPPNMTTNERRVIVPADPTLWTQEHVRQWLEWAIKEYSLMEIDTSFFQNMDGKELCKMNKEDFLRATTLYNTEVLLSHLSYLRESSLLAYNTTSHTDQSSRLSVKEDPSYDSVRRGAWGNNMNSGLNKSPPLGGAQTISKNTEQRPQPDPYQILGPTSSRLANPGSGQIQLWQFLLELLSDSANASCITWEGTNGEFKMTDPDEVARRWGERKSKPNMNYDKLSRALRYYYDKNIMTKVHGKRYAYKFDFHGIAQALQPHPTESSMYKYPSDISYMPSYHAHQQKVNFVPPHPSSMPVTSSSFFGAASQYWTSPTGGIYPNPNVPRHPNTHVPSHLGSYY
In short: (§1)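 Binding signal is each hexamer's read frequency for a factor divided by its frequency in the tag-only sample. The factors were GST-fused human transcription factors from yeast, captured on glutathione beads, DNA-barcoded and pooled with that sample. Pools were incubated with 200 nmole of a random double-stranded 16-mer DNA library in Tris/NaCl/DTT/glycerol buffer at room temperature for 30 min, then washed, crosslinked with 0.1% formaldehyde, proximity-ligated with BsaI/T4 ligase (1 h, 37 °C), PCR-amplified and sequenced on an Illumina NextSeq500.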

[2] = molecular target: T2, ELK1 (Homo sapiens, UniProt P19419 1-428); conditions: protein: recombinant; tags: N-terminal GST; dsDNA, one strand shown
T2 sequence: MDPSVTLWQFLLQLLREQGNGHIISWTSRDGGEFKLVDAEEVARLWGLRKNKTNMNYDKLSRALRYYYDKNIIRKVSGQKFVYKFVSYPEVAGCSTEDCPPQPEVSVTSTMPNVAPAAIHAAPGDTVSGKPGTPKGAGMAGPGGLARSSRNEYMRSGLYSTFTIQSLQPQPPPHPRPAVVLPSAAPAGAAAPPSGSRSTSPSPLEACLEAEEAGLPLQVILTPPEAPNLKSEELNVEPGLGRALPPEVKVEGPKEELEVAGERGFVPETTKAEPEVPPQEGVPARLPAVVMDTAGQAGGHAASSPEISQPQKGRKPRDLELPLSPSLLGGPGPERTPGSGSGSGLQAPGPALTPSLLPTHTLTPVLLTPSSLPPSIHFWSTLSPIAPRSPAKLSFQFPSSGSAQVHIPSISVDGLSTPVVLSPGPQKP
In short: as §1

[3] = molecular target: T3, GABPA (Homo sapiens, UniProt Q06546 1-454); conditions: protein: recombinant; tags: N-terminal GST; dsDNA, one strand shown
T3 sequence: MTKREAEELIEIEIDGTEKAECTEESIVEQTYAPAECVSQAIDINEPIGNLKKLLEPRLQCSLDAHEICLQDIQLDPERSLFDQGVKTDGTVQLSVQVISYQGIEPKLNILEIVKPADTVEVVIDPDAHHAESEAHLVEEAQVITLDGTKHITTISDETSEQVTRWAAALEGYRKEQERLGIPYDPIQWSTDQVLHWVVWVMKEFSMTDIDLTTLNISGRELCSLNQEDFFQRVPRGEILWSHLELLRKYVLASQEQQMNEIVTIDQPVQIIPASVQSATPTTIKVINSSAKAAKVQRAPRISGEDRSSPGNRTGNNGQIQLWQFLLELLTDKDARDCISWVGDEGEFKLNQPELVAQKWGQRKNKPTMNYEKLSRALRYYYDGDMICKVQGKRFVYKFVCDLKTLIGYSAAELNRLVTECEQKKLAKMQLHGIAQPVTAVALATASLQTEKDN
In short: as §1

[4] = molecular target: T4, ERG (Homo sapiens, UniProt P11308 1-479); conditions: protein: recombinant; tags: N-terminal GST; dsDNA, one strand shown
T4 sequence: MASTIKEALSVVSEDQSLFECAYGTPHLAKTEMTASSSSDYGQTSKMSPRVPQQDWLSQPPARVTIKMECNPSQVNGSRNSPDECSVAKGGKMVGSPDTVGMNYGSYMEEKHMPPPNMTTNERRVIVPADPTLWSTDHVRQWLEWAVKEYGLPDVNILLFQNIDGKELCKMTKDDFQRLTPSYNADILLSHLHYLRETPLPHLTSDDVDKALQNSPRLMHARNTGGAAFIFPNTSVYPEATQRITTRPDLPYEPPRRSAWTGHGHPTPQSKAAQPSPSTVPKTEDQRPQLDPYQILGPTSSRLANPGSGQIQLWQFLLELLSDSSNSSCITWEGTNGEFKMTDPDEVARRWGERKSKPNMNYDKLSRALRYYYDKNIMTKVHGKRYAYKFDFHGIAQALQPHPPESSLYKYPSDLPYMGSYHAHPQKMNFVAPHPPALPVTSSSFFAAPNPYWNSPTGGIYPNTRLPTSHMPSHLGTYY
In short: as §1

[5] = molecular target: ELF1 (Homo sapiens, UniProt P32519 1-619); conditions: protein: recombinant; tags: N-terminal GST; dsDNA, one strand shown
ELF1, sequence (P32519 whole entry): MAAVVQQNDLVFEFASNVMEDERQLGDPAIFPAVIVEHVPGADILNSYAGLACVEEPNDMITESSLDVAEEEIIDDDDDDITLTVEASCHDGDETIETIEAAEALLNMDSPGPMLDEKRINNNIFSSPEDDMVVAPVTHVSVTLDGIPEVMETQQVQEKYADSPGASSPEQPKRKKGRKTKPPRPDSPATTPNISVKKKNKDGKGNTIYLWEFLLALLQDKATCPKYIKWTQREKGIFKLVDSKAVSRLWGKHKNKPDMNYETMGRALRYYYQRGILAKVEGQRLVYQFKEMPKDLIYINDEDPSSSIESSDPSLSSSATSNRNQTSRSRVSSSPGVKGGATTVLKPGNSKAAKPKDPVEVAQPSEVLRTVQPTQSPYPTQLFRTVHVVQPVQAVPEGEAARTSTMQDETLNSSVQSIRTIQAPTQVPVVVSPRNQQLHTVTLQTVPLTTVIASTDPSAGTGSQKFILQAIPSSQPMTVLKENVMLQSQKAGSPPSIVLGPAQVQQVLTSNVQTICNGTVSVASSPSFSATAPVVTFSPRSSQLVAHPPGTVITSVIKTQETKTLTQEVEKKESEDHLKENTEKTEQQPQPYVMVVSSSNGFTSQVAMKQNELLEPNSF
In short: as §1

[6] = molecular target: T5, EHF (Homo sapiens, UniProt Q9NZC4 1-300); conditions: protein: recombinant; tags: N-terminal GST; dsDNA, one strand shown
T5 sequence: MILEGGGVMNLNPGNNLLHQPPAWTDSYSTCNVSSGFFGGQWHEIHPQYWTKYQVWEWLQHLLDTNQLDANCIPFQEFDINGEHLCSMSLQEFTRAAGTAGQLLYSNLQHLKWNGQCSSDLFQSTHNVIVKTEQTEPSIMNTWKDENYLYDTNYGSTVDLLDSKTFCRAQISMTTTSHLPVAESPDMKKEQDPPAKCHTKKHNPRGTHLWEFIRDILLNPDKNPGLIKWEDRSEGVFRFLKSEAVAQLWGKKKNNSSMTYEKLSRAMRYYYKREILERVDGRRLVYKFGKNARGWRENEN
In short: as §1

[7] = molecular target: SPI1 (Homo sapiens, UniProt P17947 1-270); conditions: protein: recombinant; tags: N-terminal GST; dsDNA, one strand shown
In short: as §1

[8] = molecular target: SPIB (Homo sapiens, UniProt Q01892 1-262); conditions: protein: recombinant; tags: N-terminal GST; dsDNA, one strand shown
SPIB, sequence (Q01892 whole entry): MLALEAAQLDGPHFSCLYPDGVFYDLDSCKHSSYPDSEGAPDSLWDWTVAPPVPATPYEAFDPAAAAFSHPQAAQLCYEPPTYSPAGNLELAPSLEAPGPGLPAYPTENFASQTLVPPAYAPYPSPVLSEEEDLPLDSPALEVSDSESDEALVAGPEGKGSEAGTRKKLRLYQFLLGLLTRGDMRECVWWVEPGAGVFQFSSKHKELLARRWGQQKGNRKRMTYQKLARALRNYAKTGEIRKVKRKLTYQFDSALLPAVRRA
In short: as §1

[9] = molecular target: T6, ELK3 (Homo sapiens, UniProt P41970 1-407); conditions: protein: recombinant; tags: N-terminal GST; dsDNA, one strand shown
T6 sequence: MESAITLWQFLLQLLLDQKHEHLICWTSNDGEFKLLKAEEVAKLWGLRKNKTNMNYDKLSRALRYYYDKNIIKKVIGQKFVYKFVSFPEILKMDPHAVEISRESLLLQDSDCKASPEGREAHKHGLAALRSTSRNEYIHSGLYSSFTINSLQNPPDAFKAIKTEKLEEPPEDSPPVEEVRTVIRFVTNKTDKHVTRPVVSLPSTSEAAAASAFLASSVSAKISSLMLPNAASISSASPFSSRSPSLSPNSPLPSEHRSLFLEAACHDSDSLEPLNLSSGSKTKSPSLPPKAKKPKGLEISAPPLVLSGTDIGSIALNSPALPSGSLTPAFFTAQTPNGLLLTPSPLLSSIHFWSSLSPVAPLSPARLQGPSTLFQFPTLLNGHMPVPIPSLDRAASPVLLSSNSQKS
In short: as §1

[10] = molecular target: T7, FEV (Homo sapiens, UniProt Q99581 1-238); conditions: protein: recombinant; tags: N-terminal GST; dsDNA, one strand shown
T7 sequence: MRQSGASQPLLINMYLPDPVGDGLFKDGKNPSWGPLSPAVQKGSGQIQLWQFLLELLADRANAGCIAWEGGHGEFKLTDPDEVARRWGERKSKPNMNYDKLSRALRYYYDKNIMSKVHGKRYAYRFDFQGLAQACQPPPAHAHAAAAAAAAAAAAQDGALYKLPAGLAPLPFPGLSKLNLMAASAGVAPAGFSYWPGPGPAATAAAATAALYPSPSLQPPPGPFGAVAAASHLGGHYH
In short: as §1

[11] = molecular target: ETV5 (Homo sapiens, UniProt P41161 1-510); conditions: protein: recombinant; tags: N-terminal GST; dsDNA, one strand shown
ETV5, sequence (P41161 whole entry): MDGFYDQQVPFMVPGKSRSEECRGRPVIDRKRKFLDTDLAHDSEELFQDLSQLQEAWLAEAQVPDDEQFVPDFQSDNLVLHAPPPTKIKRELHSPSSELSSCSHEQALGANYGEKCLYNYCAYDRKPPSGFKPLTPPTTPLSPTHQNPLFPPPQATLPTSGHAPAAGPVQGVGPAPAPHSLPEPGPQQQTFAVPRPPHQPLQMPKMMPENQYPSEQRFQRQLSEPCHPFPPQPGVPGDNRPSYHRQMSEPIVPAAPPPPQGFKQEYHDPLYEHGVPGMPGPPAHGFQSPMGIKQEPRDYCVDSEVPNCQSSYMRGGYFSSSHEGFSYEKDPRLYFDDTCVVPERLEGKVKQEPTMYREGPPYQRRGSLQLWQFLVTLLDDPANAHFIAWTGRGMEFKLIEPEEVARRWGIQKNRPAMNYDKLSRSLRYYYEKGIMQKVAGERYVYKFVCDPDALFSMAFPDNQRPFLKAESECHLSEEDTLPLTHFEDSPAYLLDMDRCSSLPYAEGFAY
In short: as §1

[12] = molecular target: HSF1 (Homo sapiens, UniProt Q00613 1-529); conditions: protein: recombinant; tags: N-terminal GST; chain copies: 3; dsDNA, one strand shown
HSF1, sequence (Q00613 whole entry): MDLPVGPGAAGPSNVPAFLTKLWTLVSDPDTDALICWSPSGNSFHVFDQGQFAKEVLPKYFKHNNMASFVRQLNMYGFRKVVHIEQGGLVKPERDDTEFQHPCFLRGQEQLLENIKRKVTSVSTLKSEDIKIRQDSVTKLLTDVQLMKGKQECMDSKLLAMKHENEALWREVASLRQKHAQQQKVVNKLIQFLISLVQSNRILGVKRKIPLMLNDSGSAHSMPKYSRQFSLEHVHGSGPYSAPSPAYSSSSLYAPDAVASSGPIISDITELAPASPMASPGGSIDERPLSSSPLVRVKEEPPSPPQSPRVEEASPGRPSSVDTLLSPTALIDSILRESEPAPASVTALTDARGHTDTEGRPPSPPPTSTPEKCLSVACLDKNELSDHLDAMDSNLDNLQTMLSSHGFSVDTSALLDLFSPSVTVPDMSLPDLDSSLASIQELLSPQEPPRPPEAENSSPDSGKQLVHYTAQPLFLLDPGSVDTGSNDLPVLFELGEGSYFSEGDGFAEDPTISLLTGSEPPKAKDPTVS
In short: as §1

[13] = molecular target: T8, SPIC (Homo sapiens, UniProt Q8N5J4 1-248); conditions: protein: recombinant; tags: N-terminal GST; dsDNA, one strand shown
T8 sequence: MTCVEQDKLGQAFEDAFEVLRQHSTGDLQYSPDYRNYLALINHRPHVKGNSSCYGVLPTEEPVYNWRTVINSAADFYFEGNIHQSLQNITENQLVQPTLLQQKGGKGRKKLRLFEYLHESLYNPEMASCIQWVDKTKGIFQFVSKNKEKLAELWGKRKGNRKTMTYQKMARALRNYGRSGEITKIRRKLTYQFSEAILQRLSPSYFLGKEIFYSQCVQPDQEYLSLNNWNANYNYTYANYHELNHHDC
In short: as §1

[14] = molecular target: ELF4 (Homo sapiens, UniProt Q99607 1-663); conditions: protein: recombinant; tags: N-terminal GST; dsDNA, one strand shown
ELF4, sequence (Q99607 whole entry): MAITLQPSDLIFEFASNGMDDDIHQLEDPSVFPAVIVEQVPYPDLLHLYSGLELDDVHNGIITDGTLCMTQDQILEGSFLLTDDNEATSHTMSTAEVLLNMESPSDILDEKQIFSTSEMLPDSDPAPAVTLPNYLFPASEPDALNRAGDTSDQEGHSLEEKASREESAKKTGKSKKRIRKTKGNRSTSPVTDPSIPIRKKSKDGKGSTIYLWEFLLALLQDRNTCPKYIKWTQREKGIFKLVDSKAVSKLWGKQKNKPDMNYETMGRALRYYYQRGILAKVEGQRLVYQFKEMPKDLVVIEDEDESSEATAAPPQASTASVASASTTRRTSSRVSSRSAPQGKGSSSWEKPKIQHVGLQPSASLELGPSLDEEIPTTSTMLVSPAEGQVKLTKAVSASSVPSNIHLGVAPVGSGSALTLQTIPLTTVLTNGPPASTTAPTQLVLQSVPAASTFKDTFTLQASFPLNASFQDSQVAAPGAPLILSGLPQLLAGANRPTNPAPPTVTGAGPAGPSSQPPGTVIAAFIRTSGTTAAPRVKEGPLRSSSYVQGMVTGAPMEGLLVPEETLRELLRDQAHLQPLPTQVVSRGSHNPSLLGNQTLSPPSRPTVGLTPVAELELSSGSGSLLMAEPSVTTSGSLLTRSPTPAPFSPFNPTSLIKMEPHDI
In short: as §1

[15] = molecular target: T9, ELK4 (Homo sapiens, UniProt P28324-2 1-405); conditions: protein: recombinant; tags: N-terminal GST; dsDNA, one strand shown
T9 sequence: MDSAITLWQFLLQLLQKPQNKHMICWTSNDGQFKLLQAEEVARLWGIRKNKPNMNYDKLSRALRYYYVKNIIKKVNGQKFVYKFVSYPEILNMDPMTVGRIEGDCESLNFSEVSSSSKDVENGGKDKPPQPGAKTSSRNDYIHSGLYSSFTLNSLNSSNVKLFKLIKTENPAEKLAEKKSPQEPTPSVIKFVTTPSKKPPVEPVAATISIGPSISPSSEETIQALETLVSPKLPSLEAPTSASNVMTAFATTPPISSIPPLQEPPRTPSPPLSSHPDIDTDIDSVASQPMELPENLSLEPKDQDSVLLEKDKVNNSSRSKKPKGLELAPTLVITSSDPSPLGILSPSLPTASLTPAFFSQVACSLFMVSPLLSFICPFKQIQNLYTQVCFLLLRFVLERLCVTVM
In short: as §1

[16] = molecular target: T10, ETV2 (Homo sapiens, UniProt O00321 1-342); conditions: protein: recombinant; tags: N-terminal GST; dsDNA, one strand shown
T10 sequence: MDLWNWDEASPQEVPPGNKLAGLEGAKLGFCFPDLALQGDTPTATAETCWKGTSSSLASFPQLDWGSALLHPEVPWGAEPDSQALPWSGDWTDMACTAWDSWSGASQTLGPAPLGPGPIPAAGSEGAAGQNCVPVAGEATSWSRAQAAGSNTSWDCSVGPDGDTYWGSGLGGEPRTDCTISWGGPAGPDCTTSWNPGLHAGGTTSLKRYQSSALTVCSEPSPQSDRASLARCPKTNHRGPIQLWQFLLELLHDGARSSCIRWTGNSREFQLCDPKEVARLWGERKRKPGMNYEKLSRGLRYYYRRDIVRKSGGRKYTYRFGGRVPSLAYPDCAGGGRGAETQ
In short: as §1

[17] = molecular target: T11, ELF3 (Homo sapiens, UniProt P78545 1-371); conditions: protein: recombinant; tags: N-terminal GST; dsDNA, one strand shown
T11 sequence: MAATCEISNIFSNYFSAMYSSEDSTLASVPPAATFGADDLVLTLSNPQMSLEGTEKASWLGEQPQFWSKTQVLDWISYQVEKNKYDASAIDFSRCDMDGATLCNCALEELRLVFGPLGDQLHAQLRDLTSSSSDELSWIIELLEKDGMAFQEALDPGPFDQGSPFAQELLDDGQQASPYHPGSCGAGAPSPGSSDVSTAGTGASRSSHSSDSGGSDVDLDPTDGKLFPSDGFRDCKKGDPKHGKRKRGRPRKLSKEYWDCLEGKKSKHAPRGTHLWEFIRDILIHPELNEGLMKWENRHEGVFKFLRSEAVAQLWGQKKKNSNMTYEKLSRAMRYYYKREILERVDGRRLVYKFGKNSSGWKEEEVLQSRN
In short: as §1

[18] = molecular target: CRX (Homo sapiens, UniProt O43186 1-299); conditions: protein: recombinant; tags: N-terminal GST; dsDNA, one strand shown
CRX, sequence (O43186 whole entry): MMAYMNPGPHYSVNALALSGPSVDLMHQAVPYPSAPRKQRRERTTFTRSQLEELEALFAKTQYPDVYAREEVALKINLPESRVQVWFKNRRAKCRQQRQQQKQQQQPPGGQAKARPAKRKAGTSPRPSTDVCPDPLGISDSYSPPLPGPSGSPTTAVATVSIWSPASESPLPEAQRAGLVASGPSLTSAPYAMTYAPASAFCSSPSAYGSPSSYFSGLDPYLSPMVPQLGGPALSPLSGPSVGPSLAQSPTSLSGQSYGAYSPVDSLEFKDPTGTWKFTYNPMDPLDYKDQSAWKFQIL
In short: as §1

[19] = molecular target: ETV1 (Homo sapiens, UniProt P50549 1-477); conditions: protein: recombinant; tags: N-terminal GST; dsDNA, one strand shown
ETV1, sequence (P50549 whole entry): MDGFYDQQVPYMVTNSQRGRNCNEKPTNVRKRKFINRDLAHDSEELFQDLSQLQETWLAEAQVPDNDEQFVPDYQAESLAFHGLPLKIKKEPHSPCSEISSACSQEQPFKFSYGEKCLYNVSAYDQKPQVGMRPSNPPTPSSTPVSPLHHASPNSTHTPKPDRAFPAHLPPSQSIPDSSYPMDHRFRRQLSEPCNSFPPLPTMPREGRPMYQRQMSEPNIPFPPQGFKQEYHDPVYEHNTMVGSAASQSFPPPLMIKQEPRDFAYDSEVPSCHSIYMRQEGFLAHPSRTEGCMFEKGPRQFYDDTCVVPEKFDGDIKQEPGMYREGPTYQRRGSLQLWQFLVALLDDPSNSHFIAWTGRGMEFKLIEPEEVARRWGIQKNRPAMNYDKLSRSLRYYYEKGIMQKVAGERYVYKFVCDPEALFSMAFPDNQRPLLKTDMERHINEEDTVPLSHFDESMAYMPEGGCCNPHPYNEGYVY
In short: as §1

## CCCACT
[1]
  binding signal: 1.36 fold enrichment (6-mer frequency, TF over GST control)
[2]
  binding signal: 1.45 fold enrichment (6-mer frequency, TF over GST control)
[3]
  binding signal: 1.26 fold enrichment (6-mer frequency, TF over GST control)
[4]
  binding signal: 1.35 fold enrichment (6-mer frequency, TF over GST control)
[5]
  binding signal: 1.38 fold enrichment (6-mer frequency, TF over GST control)
[6]
  binding signal: 1.46 fold enrichment (6-mer frequency, TF over GST control)
[7]
  binding signal: 1.39 fold enrichment (6-mer frequency, TF over GST control)
[8]
  binding signal: 1.26 fold enrichment (6-mer frequency, TF over GST control)
[9]
  binding signal: 1.42 fold enrichment (6-mer frequency, TF over GST control)
[10]
  binding signal: 1.5 fold enrichment (6-mer frequency, TF over GST control)
[11]
  binding signal: 1.33 fold enrichment (6-mer frequency, TF over GST control)
[12]
  binding signal: 1.07 fold enrichment (6-mer frequency, TF over GST control)
[13]
  binding signal: 1.27 fold enrichment (6-mer frequency, TF over GST control)
[14]
  binding signal: 1.43 fold enrichment (6-mer frequency, TF over GST control)
[15]
  binding signal: 1.24 fold enrichment (6-mer frequency, TF over GST control)
[16]
  binding signal: 1.37 fold enrichment (6-mer frequency, TF over GST control)
[17]
  binding signal: 1.18 fold enrichment (6-mer frequency, TF over GST control)
[18]
  binding signal: 1.14 fold enrichment (6-mer frequency, TF over GST control)
[19]
  binding signal: 1.34 fold enrichment (6-mer frequency, TF over GST control)
